DAT uptake mod = human DAT dopamine uptake with cocaine, either direction; Q01959; LLC-PK1 hDAT cells, [14C]-dopamine uptake with cocaine IC80; actives deviate in either direction; B-score at 10 µM; hit rate 1.3% among 110,000; AID 449768;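 active = Z score or B-score, a plate-position-corrected score, falls beyond the plate's 99.7% confidence bounds, in either direction; inactive = both scores lie inside the 99.7% bounds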;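 also: scored against the spread of the other compound wells on the same plate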
Target sequence (Q01959 whole entry, looked up): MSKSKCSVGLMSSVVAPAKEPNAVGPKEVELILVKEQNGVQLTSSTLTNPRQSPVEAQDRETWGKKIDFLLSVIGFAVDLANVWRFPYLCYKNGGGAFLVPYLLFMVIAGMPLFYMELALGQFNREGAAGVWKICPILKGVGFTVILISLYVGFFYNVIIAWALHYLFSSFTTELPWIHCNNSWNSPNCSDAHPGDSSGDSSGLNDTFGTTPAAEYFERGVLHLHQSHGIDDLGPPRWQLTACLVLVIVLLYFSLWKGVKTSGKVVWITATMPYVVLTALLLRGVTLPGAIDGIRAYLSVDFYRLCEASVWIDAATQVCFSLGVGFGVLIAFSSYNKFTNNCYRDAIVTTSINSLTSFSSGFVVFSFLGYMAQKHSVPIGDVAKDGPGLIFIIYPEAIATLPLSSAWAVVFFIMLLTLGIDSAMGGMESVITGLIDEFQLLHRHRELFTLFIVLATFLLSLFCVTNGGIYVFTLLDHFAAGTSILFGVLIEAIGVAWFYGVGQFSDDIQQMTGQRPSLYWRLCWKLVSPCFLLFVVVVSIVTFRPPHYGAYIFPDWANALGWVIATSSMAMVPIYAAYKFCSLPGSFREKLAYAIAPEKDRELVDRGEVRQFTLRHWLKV
MRP-1 activ = MRP-1 activation; hit rate 0.61% among 140,000; viability increase, % at 10 µM; H69AR cells + doxorubicin, viability rescue, CellTiter-Glo;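 active = viability gain under doxorubicin at or above a set limit, the compound median plus 3 SD, cut at about 4.7% in these data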;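 also: MRP-1 overexpressing cells given doxorubicin 25 µM after compound pretreatment; 18-22 h compound pretreatment then 72 h with doxorubicin before readout; 0% = doxorubicin-only wells and 100% = vehicle-treated cells without doxorubicin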
MRP resist rev = MRP-mediated drug resistance reversal; H69AR cells + 2 uM doxorubicin, CellTiter-Glo, 72 h; differential viability (reversal), % at 10 µM; hit rate 0.04% among 85,000; AID 602;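 active = viability drop by adding the cancer drug above about 55%, with treated viability meeting a 40% cutoff, limit read from the data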;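 also: viability without doxorubicin minus viability with 2 µM doxorubicin for each compound; larger differential means the compound sensitizes cells more to doxorubicin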
An asterisk follows results filed as active; / = not tested or not shown; ! = not active in a repeat. Shown are actives, neighbours in structure and some others; about 1.5% of the full set was active somewhere.

SMILES | DAT uptake mod | MRP-1 activ | MRP resist rev
COCCN1C=C(C(=O)OC)C(c2ccccc2C(F)(F)F)C(C(=O)OC)=C1 | -0.69 | -3 | -21
CCOC(=O)c1[nH]c2ccc(OC)cc2c1NC(=S)N1CCN(c2cccc(C)c2C)CC1 | / | -4 | /
CC(C)OC(=O)CSc1nnc(-c2cccnc2)n1Cc1ccccc1 | -0.46 | -1 | -2
C=C(C)C(=O)Nc1cccc(C2=NOC3(C2)C[C@H](C(N)=O)N(C(=O)c2ccccc2C(=O)c2ccccc2)C3)c1 (some centres undefined) | 1.1 | / | /
O=C(NCc1ccccc1)c1onc(CSc2ccccc2)c1C(=O)NCc1ccccc1 | 1.6* | / | /
COc1ccc2c(c1)CCc1sc(NC(=O)c3ccc(C)cc3)nc1-2 | 0.00056 | 4.9* | 6
CC(=NC1CCCCC1)C1=C(O)c2ccccc2C1=O | 2* | / | -11
CCCn1c(CN(Cc2ccccc2)Cc2ccccc2)nc2c1c(=O)n(C)c(=O)n2C | -2.2 | 3 | 4
Cc1cc(/C=C(\C#N)C(=O)OCC(=O)NC(=O)NC(C)(C)C)c(C)n1CCC(C)C | -0.047 | -3 | 57*
Cc1nnc(-n2ncc(C#N)c2N)c2nn(-c3ccccc3F)c(C)c12 | / | / | 6
CCN(C(=O)CCCC(=O)N(CC)c1ccccc1)c1ccccc1 | / | -1 | /
CC(C)c1ccc(-c2cc(C(=O)NN3CCN(C)CC3)c3ccccc3n2)cc1 | / | -4 | /
Cc1ccc(NC(=O)CN(C)Cc2nc3ccccc3c(=O)[nH]2)c(Br)c1 | 0.44 | -2 | -2
COc1cccc(/C=N/NC(=O)C(C)n2nc(C)c([N+](=O)[O-])c2C)c1O (centres undefined) | / | 9.0* | /
Cc1c(C(=O)OCC(C)C)[nH]c2c1C(=O)CC(c1cccs1)C2 (centres undefined) | / | -4 | -16
COC(=O)C1C(=O)c2c([nH]c(C(=O)OC3CCCC3C)c2C)CC1C (centres undefined) | -0.27 | 1 | -9
Cn1ccnc1SCc1ccc([N+](=O)[O-])cc1 | 0.72 | -2 | /
Cc1nn(Cc2ccc(F)cc2)c(C)c1NC(=O)c1cnn2c1NC(c1cccs1)CC2C(F)(F)F (centres undefined) | 2.9* | -2 | 5
Cc1ccc(S(=O)(=O)Nc2ccc3c(c2)c2c(n3S(=O)(=O)c3ccc(C)cc3)CCCC2=O)cc1 | / | -4 | /
S=C(N/N=C/c1ccc(Cl)cc1)N1CCOCC1 | / | 5.7* | /
CCOC(=O)c1c(C)n(C)c2ccc(OCC(O)CN3CCN(C)CC3)cc12 (centres undefined) | -0.074 | -3 | 0
CCOc1ccc(OCC)c(-c2c(=O)n(OCc3ccc(C(C)(C)C)cc3)c3ccccc3[n+]2[O-])c1 | -0.31 | 6.6* | /
Cc1cc(S(=O)(=O)N(Cc2ccccn2)Cc2ccco2)ccc1-n1cnnn1 | 2.6* | -2 | 7
COc1ccc(C2CC(c3ccc(OC)cc3)n3nc(N)nc3N2)cc1 (centres undefined) | 0.15 | / | -4
COc1ccc(NC(=O)C(=O)N/N=C/c2cc(C)n(-c3cccc(Cl)c3Cl)c2C)c(OC)c1 | 0.58 | 5.3* | /
SMILES | DAT uptake mod | MRP-1 activ | MRP resist rev
Cc1cccc(C)c1NC(=S)Nc1c(C)n(C)n(-c2ccccc2)c1=O | / | -1 | /
N#CC(C#N)C(c1ccsc1)c1c(-c2ccccc2)[nH][nH]c1=O (centres undefined) | -1.1 | -1 | 2
COc1ccc(Br)cc1CNC(=O)CCN1C(=O)COc2ccccc21 | 0.56 | 0 | 4
O=C(COc1ccc(Cl)cc1)N1CCN(S(=O)(=O)c2ccccc2)CC1 | 0.51 | 5.1* | -9
N#Cc1nc(COc2ccc(Cl)cc2Cl)oc1N1CCOCC1 | -0.54 | -1 | 27
COc1ccccc1C(=O)O/N=C(/C)c1ccc(N2C(=O)C3CCCCC3C2=O)cc1 (centres undefined) | 0.024 | -1 | /
CC1CCCN(Cc2c(O)ccc3c(=O)c(-c4nc5ccccc5s4)c(N)oc23)C1 (centres undefined) | 2.5* | -6 | /
CCC(CO)N=CC1=C(O)C(C(=O)c2ccccc2)CCC1=O (centres undefined) | -0.11 | 2 | 1
Cn1c2c(c(=O)n(C)c1=O)C(CC(=O)Nc1ccccc1)C(=O)N2 (centres undefined) | -7.9* | 0 | -5
COc1ccc(-c2nc(Cn3c(SCc4ccc(F)cc4)nc4ccncc43)c(C)o2)cc1OC | 3.1* | -3 | 23
Cc1cc(CNC(=O)C2(C(F)(F)F)C/C(=C\Cc3ccccc3)CCCO2)nn1C (centres undefined) | -0.74 | / | /
COc1cccc(NC(=O)CSC(N)=O)c1 | / | -2 | /
CCOC(=O)c1c(N2C(=O)Nc3cc(Cl)c(Cl)cc3N2O)sc2c1CCCCC2 | 3.8* | 0 | /
COC(=O)c1ccc(-c2nc3ccccc3o2)cc1 | / | / | -3
COC(C(=O)Nc1ccc(S(=O)(=O)Nc2cccc3ccccc23)cc1)c1ccccc1 (centres undefined) | / | -1 | /
CCOC(=O)Cc1csc(NC(=S)NC(=O)C(C)(C)C)n1 | / | 13* | /
NC(=O)CC(NC(=O)Cc1cccc2ccccc12)c1ccc(N2CCc3ccccc3C2)c([N+](=O)[O-])c1 (centres undefined) | -0.018 | / | /
Brc1cc2c(cc1COc1ccc(-c3nn[nH]n3)cc1)OCO2 | 0.35 | 5.0* | -31
CCOC(=O)c1sc(C)c(C(=O)NC2CCCCC2)c1N | -2.7* | -3 | 15
CCOC(=O)c1ccc2[nH]c(C)c(CCC(C)=O)c(=O)c2c1 | -0.41 | -2 | 10
O=C(NC(=S)Nc1ccccc1N1CCOCC1)c1ccco1 | / | -1 | /
CCCCC(=O)N/N=C/c1sccc1C | / | -1 | /
CCCC[C@@H]1CNC(=O)C(=O)N1CC(C)(C)C | 0.73 | / | /
COC(C/C=C\C(=O)[C@@H](C)OCc1ccccc1)OC | -0.88 | / | /
CCC(C)Nc1nc(-c2cccc(OC)c2O)nc2ccccc12 (centres undefined) | 3.7* | -2 | -18
SMILES | DAT uptake mod | MRP-1 activ | MRP resist rev
CC(=O)Nc1cccc(NS(=O)(=O)Cc2ccc(Cl)cc2)c1 | 0.36 | 0 | 10
C[C@H]1CC[C@]2(O[C@H](CCO)C[C@H](O)[C@H]2O)O1 | -0.52 | / | /
CCOCCOC(=O)c1ccc(-n2cncn2)nc1 | -2.1 | 0 | 4
CCOC(=O)/C=C/c1ccccc1S(=O)(=O)NC(C)(C)C | 0.049 | / | /
COc1ccc2nc(/N=C(\N)NC(=O)C(C)(C)C)nc(C)c2c1 | -0.26 | -5 | -20
Cc1ccc(C)c(NC(=O)CN(C)C(=O)[C@@H](NC(=O)c2ccc(C(C)(C)C)cc2)C(C)C)c1 | / | -6 | /
Cc1c(C(=O)OCC(=O)Nc2ccc3c(c2)OCO3)cccc1[N+](=O)[O-] | / | 0 | /
C=CCSC1=NC(=O)/C(=C/c2cccs2)S1 | / | 8.8* | /
COc1ccccc1NC(=O)CC1C(=O)Nc2c1c(=O)n(C)c(=O)n2C (centres undefined) | -0.072 | -2 | -33
CC(/C=C1\SC(=S)N(NC(=O)c2ccc(O)cc2)C1=O)=C\c1ccccc1 | / | 7.9* | /
CS(=O)(=O)c1ccc(CNC(=O)C2(C(F)(F)F)C/C(=C/CCO)CCCO2)cc1 (centres undefined) | -0.39 | / | /
CCOC(=O)c1c(C)n(C)c2ccc(OCC(O)Cn3c(C)nc4ccccc43)cc12 (centres undefined) | 2* | -1 | /

Assay outcomes: PubChem BioAssay, several laboratories
